Data reported in PubChem BioAssay (EPA / NIEHS).
Where “and” joins values, the source holds several entries; their conditions need not be identical. Equal values may be shown once. Inconclusive results are not listed. Some structures have more than one record in an assay (separate samples or runs), and their calls can disagree. Calls of active or inactive are those of the source. The calls were made as follows, unless noted: active = hit-call score of the fitted dose curve at least 0.9, where 1 is the maximum; inconclusive = response in the unintended direction; inactive = score below 0.9.

Columns and labels:
[1] = biological target: human Peroxisome Proliferator-activated Receptor delta (PPARd), PPARD (gene 5467) (UniProt Q03181); assay: ATG_PPARd_TRANS: Attagene TRANS-FACTORIAL HepG2 Assay for human Peroxisome Proliferator-activated Receptor delta (PPARd) (AID 2283002)
human Peroxisome Proliferator-activated Receptor delta (PPARd), PPARD (gene 5467), sequence (Q03181 whole entry, looked up, the tested form may be a part): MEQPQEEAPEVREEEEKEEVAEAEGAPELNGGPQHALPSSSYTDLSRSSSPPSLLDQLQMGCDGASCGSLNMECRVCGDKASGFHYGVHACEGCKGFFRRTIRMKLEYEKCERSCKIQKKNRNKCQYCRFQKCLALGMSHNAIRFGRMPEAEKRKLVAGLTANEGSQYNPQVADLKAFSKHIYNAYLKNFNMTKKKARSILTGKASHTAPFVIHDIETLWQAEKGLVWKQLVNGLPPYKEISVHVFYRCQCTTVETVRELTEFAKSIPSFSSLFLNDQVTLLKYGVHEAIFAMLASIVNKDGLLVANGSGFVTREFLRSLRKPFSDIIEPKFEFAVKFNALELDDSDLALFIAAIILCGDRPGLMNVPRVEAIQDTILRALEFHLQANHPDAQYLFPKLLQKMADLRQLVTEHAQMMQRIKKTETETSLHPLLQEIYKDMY
Summary of the method: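 HepG2 cells transiently transfected with multiplexed GAL4-UAS reporter units and exogenous chimeric NR-Gal4 proteins; 24 h compound exposure. Reporter mRNA measured by RT-PCR, 6-FAM labelling, HpaI digestion and capillary electrophoresis; gain of signal versus DMSO.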

[2] = read-out: Intercellular Adhesion Molecule 1 (ICAM1), ICAM1 (gene 3383); assay: BSK_3C_ICAM1: BioMAP Diversity Plus: 3C Assay for Intercellular Adhesion Molecule 1 (ICAM1) Biomarker Activity (AID 2283003; active = hit-call score of the fitted dose curve at least 0.9, where 1 is the maximum; inactive = score below 0.9); conditions: primary human endothelial cells (HUVEC); actives raise or lower the signal
Summary of the method: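 ELISA read-out of ICAM-1; HUVEC (primary human), 3C system, 24 h post-dosing; bidirectional fit vs DMSO baseline.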

[3] = BSK_3C_Proliferation: Cell Proliferation Assessment in the BioMAP Diversity Plus: 3C Assay (AID 2283006; active = hit-call score of the fitted dose curve at least 0.9, where 1 is the maximum; inactive = score below 0.9;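 as to AC50: potency may reflect either rise or fall in cell number versus DMSO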); conditions: primary human endothelial cells (HUVEC)
Summary of the method: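 HUVEC, sub-confluent; 48 h chemical exposure; 10% TCA fix, 0.1% SRB stain, A560 total protein. Gain or loss of signal fitted both directions vs DMSO control.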

[4] = biological target: Peroxisome proliferator-activated receptor gamma (Homo sapiens) (UniProt P37231); assay: ATG_PPARg_TRANS: Attagene TRANS-FACTORIAL HepG2 Assay for human Peroxisome Proliferator-activated Receptor-gamma (PPARg) (AID 2283007)
Peroxisome proliferator-activated receptor gamma (Homo sapiens), sequence (P37231 whole entry, looked up, the tested form may be a part): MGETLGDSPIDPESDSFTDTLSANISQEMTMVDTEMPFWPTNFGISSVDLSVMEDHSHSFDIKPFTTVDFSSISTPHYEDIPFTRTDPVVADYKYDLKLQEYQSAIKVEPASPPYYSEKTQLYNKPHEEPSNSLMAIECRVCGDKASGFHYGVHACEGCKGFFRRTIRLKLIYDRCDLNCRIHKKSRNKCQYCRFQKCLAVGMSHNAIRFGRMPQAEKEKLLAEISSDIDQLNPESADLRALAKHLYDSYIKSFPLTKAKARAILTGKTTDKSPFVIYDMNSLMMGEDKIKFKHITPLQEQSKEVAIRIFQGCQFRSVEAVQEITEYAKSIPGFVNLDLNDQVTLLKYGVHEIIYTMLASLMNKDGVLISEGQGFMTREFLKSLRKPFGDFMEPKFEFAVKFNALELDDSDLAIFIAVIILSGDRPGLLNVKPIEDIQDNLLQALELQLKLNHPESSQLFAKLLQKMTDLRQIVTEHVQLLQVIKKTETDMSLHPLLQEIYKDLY
Summary of the method: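 Liver-derived HepG2 cells expressing an exogenous NR-Gal4 chimera alongside GAL4-UAS reporter genes; 24 h exposure. Fluorescence of reporter RT-PCR products, separated by capillary electrophoresis, gives mRNA induction relative to DMSO.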

[5] = biological target: Nuclear receptor subfamily 1 group I member 2 (Homo sapiens) (UniProt O75469); assay: ATG_PXR_TRANS: Attagene TRANS-FACTORIAL HepG2 Assay for human Pregnane X Receptor (PXR) (AID 2283008)
Nuclear receptor subfamily 1 group I member 2 (Homo sapiens), sequence (O75469 whole entry, looked up, the tested form may be a part): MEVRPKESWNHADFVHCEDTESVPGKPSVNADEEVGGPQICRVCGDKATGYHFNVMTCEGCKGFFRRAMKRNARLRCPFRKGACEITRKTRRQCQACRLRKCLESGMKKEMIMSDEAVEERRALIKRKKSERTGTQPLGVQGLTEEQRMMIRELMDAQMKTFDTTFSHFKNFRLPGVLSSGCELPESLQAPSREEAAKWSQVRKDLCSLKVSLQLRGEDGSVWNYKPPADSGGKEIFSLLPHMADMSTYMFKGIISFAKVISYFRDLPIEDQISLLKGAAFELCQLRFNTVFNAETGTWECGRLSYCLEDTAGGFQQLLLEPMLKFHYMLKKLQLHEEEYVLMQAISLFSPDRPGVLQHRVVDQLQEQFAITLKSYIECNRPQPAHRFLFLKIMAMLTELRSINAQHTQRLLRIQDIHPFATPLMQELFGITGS
Summary of the method: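 Multiplexed TRANS reporter panel in HepG2; this component tracks PXR-Gal4-driven reporter mRNA after 24 h dosing, measured by RT-PCR with capillary electrophoresis fluorescence, fitted against DMSO.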

[6] = biological target: Retinoic acid receptor RXR-alpha (Homo sapiens) (UniProt P19793); assay: ATG_RXRa_TRANS: Attagene TRANS-FACTORIAL HepG2 Assay for human Retinoid X Receptor alpha (RXRa) (AID 2283012)
Retinoic acid receptor RXR-alpha (Homo sapiens), sequence (P19793 whole entry, looked up, the tested form may be a part): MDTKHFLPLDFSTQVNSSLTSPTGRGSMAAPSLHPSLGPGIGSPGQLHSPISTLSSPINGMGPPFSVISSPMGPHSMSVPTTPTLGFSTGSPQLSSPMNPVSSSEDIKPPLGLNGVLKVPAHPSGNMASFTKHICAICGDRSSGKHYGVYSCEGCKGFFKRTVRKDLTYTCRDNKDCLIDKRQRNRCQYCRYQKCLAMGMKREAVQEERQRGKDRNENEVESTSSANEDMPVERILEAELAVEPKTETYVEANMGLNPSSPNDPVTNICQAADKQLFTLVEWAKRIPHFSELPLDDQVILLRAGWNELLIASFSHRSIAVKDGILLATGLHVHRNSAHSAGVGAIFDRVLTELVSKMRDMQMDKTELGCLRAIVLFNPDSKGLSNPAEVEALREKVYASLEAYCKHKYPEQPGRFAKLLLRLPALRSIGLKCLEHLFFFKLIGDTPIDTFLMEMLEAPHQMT
Summary of the method: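 Read-out: fluorescent reporter-transcript fragments quantified by capillary electrophoresis after RT-PCR. Transiently transfected HepG2 cells carrying GAL4-UAS reporters and NR-GAL4 chimeras were exposed to chemical for 24 h; activity scored as increase over DMSO.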

[7] = biological target: human Retinoid X Receptor beta (RXRb), RXRB (gene 6257) (UniProt P28702); assay: ATG_RXRb_TRANS: Attagene TRANS-FACTORIAL HepG2 Assay for human Retinoid X Receptor beta (RXRb) (AID 2283013)
human Retinoid X Receptor beta (RXRb), RXRB (gene 6257), sequence (P28702 whole entry, looked up, the tested form may be a part): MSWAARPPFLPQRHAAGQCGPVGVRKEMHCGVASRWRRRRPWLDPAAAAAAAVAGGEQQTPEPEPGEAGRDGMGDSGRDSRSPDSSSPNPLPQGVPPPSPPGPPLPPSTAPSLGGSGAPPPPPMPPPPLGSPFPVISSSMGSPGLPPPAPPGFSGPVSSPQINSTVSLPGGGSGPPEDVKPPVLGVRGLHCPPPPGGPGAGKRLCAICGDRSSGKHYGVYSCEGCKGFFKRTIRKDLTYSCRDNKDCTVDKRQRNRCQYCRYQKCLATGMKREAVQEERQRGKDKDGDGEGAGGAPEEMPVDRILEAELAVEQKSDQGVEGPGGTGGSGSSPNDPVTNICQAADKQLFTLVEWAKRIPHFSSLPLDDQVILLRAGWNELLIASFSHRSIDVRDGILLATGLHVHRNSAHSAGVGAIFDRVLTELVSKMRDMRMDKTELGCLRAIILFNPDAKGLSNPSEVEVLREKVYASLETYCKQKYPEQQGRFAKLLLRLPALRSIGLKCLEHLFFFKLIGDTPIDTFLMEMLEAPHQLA
Summary of the method: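 Read-out: reporter mRNA induction via RT-PCR plus capillary electrophoresis fluorescence, analysed as signal increase relative to DMSO. Cells were human HepG2, transiently transfected with GAL4-UAS reporter constructs and chimeric receptor-Gal4 fusions, dosed for 24 h.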

[8] = biological target: human Thyroid Receptor alpha (THRa1), THRA (gene 7067) (UniProt P10827); assay: ATG_THRa1_TRANS: Attagene TRANS-FACTORIAL HepG2 Assay for human Thyroid Receptor alpha (THRa1) (AID 2283014)
human Thyroid Receptor alpha (THRa1), THRA (gene 7067), sequence (P10827 whole entry, looked up, the tested form may be a part): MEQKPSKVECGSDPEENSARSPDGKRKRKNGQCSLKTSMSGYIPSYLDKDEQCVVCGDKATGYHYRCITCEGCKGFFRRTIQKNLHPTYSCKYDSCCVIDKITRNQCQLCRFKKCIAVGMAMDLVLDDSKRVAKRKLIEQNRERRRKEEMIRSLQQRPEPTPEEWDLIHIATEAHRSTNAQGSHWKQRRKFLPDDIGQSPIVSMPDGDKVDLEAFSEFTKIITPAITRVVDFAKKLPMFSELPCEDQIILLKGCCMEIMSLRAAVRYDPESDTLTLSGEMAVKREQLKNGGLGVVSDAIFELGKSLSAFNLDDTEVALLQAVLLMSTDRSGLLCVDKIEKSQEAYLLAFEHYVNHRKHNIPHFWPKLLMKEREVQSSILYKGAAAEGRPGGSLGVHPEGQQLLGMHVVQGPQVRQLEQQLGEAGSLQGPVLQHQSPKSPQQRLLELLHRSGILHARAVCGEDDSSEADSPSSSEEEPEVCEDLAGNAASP
Summary of the method: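 Transcripts from GAL4-UAS-driven reporters, measured after 24 h compound exposure by RT-PCR plus capillary electrophoresis of 6-FAM-labeled fragments, were fitted for gain of signal relative to DMSO. Cells: transiently transfected HepG2 expressing NR-Gal4 chimeras.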

[9] = read-out: Interleukin-1 alpha (IL1a), IL1A (gene 3552); assay: BSK_BE3C_IL1a: BioMAP Diversity Plus: BE3C Assay for Interleukin-1 alpha (IL1a) Biomarker Activity (AID 2283016; active = hit-call score of the fitted dose curve at least 0.9, where 1 is the maximum; inactive = score below 0.9); conditions: primary human bronchial epithelial cells; actives raise or lower the signal
Summary of the method: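 ELISA read-out of IL-1a from human lung bronchial epithelial primary cells, 24 h post-dose. Gain or loss of signal fitted relative to DMSO negative control.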

[10] = read-out: Monocyte Chemoattractant Protein-1 (MCP1), CCL2 (gene 6347); assay: BSK_3C_MCP1: BioMAP Diversity Plus: 3C Assay for Monocyte Chemoattractant Protein-1 (MCP1) Biomarker Activity (AID 2283017; active = hit-call score of the fitted dose curve at least 0.9, where 1 is the maximum; inactive = score below 0.9); conditions: primary human endothelial cells (HUVEC); actives raise or lower the signal
Summary of the method: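 MCP-1 was measured by ELISA 24 h after dosing in primary HUVEC 3C cultures and fitted in both directions relative to DMSO; cytotoxicity was checked by SRB total-protein staining in parallel wells.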

[11] = read-out: Monocyte Chemoattractant Protein-1 (MCP1), CCL2 (gene 6347); assay: BSK_4H_MCP1: BioMAP Diversity Plus: 4H Assay for Monocyte Chemoattractant Protein-1 (MCP1) Biomarker Activity (AID 2283018; active = hit-call score of the fitted dose curve at least 0.9, where 1 is the maximum; inactive = score below 0.9); conditions: primary human endothelial cells (HUVEC); actives raise or lower the signal
Summary of the method: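 HUVEC primary cells, 24 h post-dose, MCP-1 by ELISA. Gain or loss of signal fitted bidirectionally vs DMSO baseline. Cytotoxicity: SRB stain (0.1% after 10% TCA fixation), read 560 nm, parallel cultures.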

[12] = read-out: Human Leukocyte Antigen - DR isotype (HLADR), HLA-DRA (gene 3122); assay: BSK_3C_HLADR: BioMAP Diversity Plus: 3C Assay for Human Leukocyte Antigen - DR isotype (HLADR) Biomarker Activity (AID 2283019; active = hit-call score of the fitted dose curve at least 0.9, where 1 is the maximum; inactive = score below 0.9); conditions: primary human endothelial cells (HUVEC); actives raise or lower the signal
Summary of the method: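 Bidirectional fitting against DMSO was applied to the HLA-DR ELISA signal from human umbilical vein endothelial cells, 24 h post-dose. Cytotoxicity came from parallel SRB total-protein staining; 3C proliferation was counted by SRB at 48 h.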

[13] = read-out: Interleukin-8 (IL8), CXCL8 (gene 3576); assay: BSK_3C_IL8: BioMAP Diversity Plus: 3C Assay for Interleukin-8 (IL8) Biomarker Activity (AID 2283020; active = hit-call score of the fitted dose curve at least 0.9, where 1 is the maximum; inactive = score below 0.9); conditions: primary human endothelial cells (HUVEC); actives raise or lower the signal
Summary of the method: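 HUVEC, 3C stimulation; 24 h compound exposure; IL-8 read by ELISA; gain or loss of signal fitted relative to DMSO control.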

[14] = biological target: human Peroxisome Proliferator-activated Receptor alpha (PPARa), PPARA (gene 5465) (UniProt Q07869); assay: ATG_PPARa_TRANS: Attagene TRANS-FACTORIAL HepG2 Assay for human Peroxisome Proliferator-activated Receptor alpha (PPARa) (AID 2283001)
Summary of the method: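 Exposure: 24 h, transiently transfected HepG2 cells. Endpoint: GAL4-UAS reporter mRNA, RT-PCR with capillary electrophoresis fluorescence. Baseline: DMSO; increases fitted.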

[15] = biological target: human RAR-related Orphan Receptor gamma (RORg), RORC (gene 6097) (UniProt P51449); assay: ATG_RORg_TRANS: Attagene TRANS-FACTORIAL HepG2 Assay for human RAR-related Orphan Receptor gamma (RORg) (AID 2283011)
Summary of the method: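 Reporter transcripts from a transfected RORg-GAL4 chimera in HepG2 cells were quantified 24 h after dosing by RT-PCR, 6-FAM labelling, HpaI digestion and capillary electrophoresis; increases over DMSO baseline were fitted.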

[16] = biological target: human Retinoic Acid Receptor beta (RARb), RARB (gene 5915) (UniProt P10826); assay: ATG_RARb_TRANS: Attagene TRANS-FACTORIAL HepG2 Assay for human Retinoic Acid Receptor beta (AID 2283004)
human Retinoic Acid Receptor beta (RARb), RARB (gene 5915), sequence (P10826 whole entry, looked up, the tested form may be a part): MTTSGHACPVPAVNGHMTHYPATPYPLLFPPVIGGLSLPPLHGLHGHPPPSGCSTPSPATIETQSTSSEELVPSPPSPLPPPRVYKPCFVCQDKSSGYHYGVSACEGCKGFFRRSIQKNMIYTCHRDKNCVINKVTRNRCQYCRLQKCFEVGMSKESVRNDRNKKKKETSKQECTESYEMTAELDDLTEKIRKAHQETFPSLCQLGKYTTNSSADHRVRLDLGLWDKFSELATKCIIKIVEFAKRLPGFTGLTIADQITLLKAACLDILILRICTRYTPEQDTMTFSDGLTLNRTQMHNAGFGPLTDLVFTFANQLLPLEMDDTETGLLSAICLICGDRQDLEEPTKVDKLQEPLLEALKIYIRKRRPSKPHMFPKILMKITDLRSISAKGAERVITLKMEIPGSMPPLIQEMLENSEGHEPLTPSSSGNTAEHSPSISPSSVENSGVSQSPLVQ
Summary of the method: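 Induction of reporter mRNA from a chimeric RARb-Gal4 construct was measured by RT-PCR, FAM labelling, HpaI digestion and capillary electrophoresis. Measurements followed 24 h compound treatment of transiently transfected human HepG2 liver cells, with DMSO as baseline.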

[17] = biological target: human Retinoic Acid Receptor gamma (RARg), RARG (gene 5916) (UniProt P13631); assay: ATG_RARg_TRANS: Attagene TRANS-FACTORIAL HepG2 Assay for human Retinoic Acid Receptor gamma (RARg) (AID 2283009);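 as to AC50: AC50 is for reporter induction above DMSO meaning RARg activation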
human Retinoic Acid Receptor gamma (RARg), RARG (gene 5916), sequence (P13631 whole entry, looked up, the tested form may be a part): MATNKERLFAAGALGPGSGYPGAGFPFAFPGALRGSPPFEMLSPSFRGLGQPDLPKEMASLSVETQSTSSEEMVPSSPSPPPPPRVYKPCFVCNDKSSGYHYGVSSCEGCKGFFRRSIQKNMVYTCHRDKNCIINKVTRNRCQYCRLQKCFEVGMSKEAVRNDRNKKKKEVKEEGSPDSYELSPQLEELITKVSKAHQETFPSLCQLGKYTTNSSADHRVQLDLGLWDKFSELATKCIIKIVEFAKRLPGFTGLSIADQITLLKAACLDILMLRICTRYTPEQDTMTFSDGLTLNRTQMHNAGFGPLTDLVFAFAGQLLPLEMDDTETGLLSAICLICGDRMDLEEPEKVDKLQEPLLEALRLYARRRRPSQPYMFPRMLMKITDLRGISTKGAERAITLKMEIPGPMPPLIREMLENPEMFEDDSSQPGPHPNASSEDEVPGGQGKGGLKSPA
Summary of the method: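 Readout: reporter transcript levels via RT-PCR, 6-FAM primer-extension labelling, HpaI digestion and capillary electrophoresis. Cells: HepG2 carrying transfected RARg-GAL4 chimera plus UAS reporter set. Dosing 24 h; DMSO negative control.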

[18] = biological target: Retinoic acid receptor alpha (Homo sapiens) (UniProt P10276); assay: ATG_RARa_TRANS: Attagene TRANS-FACTORIAL HepG2 Assay for human Retinoic Acid Receptor alpha (RARa) (AID 2283005);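 as to AC50: potency for increased reporter signal meaning RARa activation over DMSO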
Retinoic acid receptor alpha (Homo sapiens), sequence (P10276 whole entry, looked up, the tested form may be a part): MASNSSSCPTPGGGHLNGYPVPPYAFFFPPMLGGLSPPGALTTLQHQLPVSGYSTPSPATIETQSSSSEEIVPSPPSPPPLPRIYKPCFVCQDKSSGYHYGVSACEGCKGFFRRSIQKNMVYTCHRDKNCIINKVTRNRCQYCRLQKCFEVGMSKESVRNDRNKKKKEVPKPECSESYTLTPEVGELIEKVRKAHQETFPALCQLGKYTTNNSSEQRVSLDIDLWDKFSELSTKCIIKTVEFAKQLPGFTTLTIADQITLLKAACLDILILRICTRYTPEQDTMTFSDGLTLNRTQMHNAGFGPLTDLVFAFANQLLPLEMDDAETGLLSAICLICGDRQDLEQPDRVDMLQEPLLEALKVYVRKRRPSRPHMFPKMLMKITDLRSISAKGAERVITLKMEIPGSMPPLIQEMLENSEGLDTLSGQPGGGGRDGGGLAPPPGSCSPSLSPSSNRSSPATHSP
Summary of the method: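 HepG2 cells transiently transfected with multiple reporter units expressing chimeric RARα-GAL4 fusion, with GAL4-UAS-driven reporters. After 24 h compound exposure, reporter mRNA induction quantified by RT-PCR and capillary electrophoresis with fluorescent labeling; gain-of-signal fitted relative to DMSO control.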

[19] = biological target: human RAR-related Orphan Receptor beta (RORb), RORB (gene 6096) (UniProt Q92753); assay: ATG_RORb_TRANS: Attagene TRANS-FACTORIAL HepG2 Assay for human RAR-related Orphan Receptor beta (RORb) (AID 2283010)
human RAR-related Orphan Receptor beta (RORb), RORB (gene 6096), sequence (Q92753 whole entry, looked up, the tested form may be a part): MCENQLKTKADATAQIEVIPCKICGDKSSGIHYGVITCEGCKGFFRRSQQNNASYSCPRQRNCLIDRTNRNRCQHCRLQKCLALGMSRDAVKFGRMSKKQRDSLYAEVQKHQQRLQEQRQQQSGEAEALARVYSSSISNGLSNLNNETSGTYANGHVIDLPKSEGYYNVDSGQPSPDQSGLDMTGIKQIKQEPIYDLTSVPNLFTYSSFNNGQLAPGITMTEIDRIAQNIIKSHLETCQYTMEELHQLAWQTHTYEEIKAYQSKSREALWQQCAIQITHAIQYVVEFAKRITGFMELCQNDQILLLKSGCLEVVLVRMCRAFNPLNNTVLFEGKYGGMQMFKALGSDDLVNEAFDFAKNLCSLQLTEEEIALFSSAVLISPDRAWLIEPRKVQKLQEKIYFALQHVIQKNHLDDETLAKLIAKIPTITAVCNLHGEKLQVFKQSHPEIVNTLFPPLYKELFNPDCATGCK
Summary of the method: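 HepG2, transient MRTU transfection (GAL4-UAS reporters, exogenous NR-Gal4 chimeras); 24 h compound exposure; total RNA → RT-PCR → 6-FAM primer extension → HpaI digest → CE fluorescence. Positive direction vs DMSO baseline.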

[20] = read-out: E-selectin (Homo sapiens) (UniProt P16581); assay: BSK_3C_Eselectin: BioMAP Diversity Plus: 3C Assay for Eselectin Biomarker Activity (AID 2283015; active = hit-call score of the fitted dose curve at least 0.9, where 1 is the maximum; inactive = score below 0.9); conditions: primary human endothelial cells (HUVEC); actives raise or lower the signal
Summary of the method: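 E-selectin ELISA readout, fitted bidirectionally relative to DMSO, taken 24 h post-dosing in HUVEC cultures of the 3C system. Overt cytotoxicity tracked with sulforhodamine B staining of parallel wells.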

Measured: AC50

CCNc1nc(NC(C)(C)C)nc(SC)n1
active: [4] 29.5 µM | [5] 2.02 µM | [7] 15.5 µM | [12] 20 µM
inactive: [1] | [2] | [3] | [6] | [8] | [9] | [10] | [11] | [13]

O=C(NCO)NCO
inactive: [14] | [15] | [6]

CNC(=O)O/N=C/C(C)(C)S(C)=O (stereo unspecified)
inactive: [14] | [16] | [5] | [6] | [7] | [8]
active: [4] 41.1 µM

ClC(Cl)=C(Cl)C(Cl)=C(Cl)Cl
inactive: [1] | [4] | [17] | [15] | [6] | [7] | [8]
active: [2] 34 µM | [3] 14.3 µM | [9] 36.7 µM | [10] 31.4 µM | [11] 31.6 µM | [12] 29.8 µM | [13] 32.4 µM

COc1cc(-c2ccc(N)c(OC)c2)ccc1N
inactive: [1] | [2] | [16] | [18] | [3] | [4] | [5] | [17] | [19] | [6] | [8] | [9] | [10] | [11] | [12] | [13]
active: [18] 27.4 µM | [3] 28.8 µM | [17] 27.2 µM | [7] 27.6 µM | [9] 5.28 µM | [10] 30 µM | [12] 25.5 µM | [13] 14.4 µM

O=C1C2(Cl)C3(Cl)C4(Cl)C(Cl)(Cl)C5(Cl)C3(Cl)C1(Cl)C5(Cl)C24Cl (stereo unspecified)
active: [2] 10.8 µM | [3] 4.9 µM | [5] 2.11 µM and 2.9 µM and 6.2 µM | [7] 2.67 µM and 7.57 µM | [8] 4.37 µM and 56.4 µM | [20] 11.7 µM | [9] 9.67 µM | [10] 9.53 µM | [11] 8.77 µM | [13] 22.3 µM
inactive: [1] | [16] | [18] | [4] | [5] | [17] | [19] | [6] | [7] | [8]

O=c1[nH]c(=O)[nH]c(=O)[nH]1
not listed: [14] | [17] | [20]
inactive: all other assays above

CC(=O)C(Cl)C(=O)N(C)C (stereo unspecified)
active: [3] 20 µM | [9] 20 µM | [10] 20 µM | [11] 20 µM | [13] 11.7 µM
inactive: [1] | [2] | [4] | [19] | [15] | [6] | [7] | [8]
